Records with an inconclusive call do not appear. Calls of active or inactive are those of the source. The calls were made as follows: active = hit-call score of the fitted dose curve at least 0.9, where 1 is the maximum; inconclusive = response in the unintended direction; inactive = score below 0.9.

For this assay, the target named is human Retinoic Acid Receptor gamma (RARg), RARG (gene 5916) (UniProt P13631). The assay is described as follows: ATG_RARg_TRANS: Attagene TRANS-FACTORIAL HepG2 Assay for human Retinoic Acid Receptor gamma (RARg) (AID 2283009). In short, it runs like this: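 HepG2, RARg-GAL4 TRANS system, 24 h exposure; reporter mRNA by RT-PCR + CE fluorescence; increase over DMSO.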
Sequence of human Retinoic Acid Receptor gamma (RARg), RARG (gene 5916) (P13631 whole entry, looked up, the tested form may be a part): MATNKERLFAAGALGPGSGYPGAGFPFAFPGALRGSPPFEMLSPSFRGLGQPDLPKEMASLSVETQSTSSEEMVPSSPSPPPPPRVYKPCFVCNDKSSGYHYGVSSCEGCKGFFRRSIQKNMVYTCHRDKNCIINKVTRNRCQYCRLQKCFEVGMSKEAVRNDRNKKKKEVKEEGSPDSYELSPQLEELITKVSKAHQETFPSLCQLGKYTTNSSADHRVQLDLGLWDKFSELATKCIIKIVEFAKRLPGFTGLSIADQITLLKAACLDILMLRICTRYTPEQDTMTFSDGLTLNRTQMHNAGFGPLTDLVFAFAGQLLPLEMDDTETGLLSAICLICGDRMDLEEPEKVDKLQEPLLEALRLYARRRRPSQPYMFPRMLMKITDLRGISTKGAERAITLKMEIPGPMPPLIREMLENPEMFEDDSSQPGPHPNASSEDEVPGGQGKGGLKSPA
For `CCCCCC/C=C/CCCCCCCC(=O)O`, the compound was called inactive. For the compound `Oc1ccc(C2(c3ccc(O)c(C4CCCCC4)c3)CCCCC2)cc1C1CCCCC1`, the compound was called inactive.

With `N#CCCOCCC#N`, the outcome was inactive. The result for `CCc1cc(Cc2cc(CC)c(N)c(CC)c2)cc(CC)c1N` reads “inactive”; that for `CC(C)(C)c1cc(Cc2cc(C(C)(C)C)c(O)c(C(C)(C)C)c2)cc(C(C)(C)C)c1O`, “inactive”; that for `OCCC(O)CO` (centres undefined), “inactive”. Then `C[C@]12CC[C@H]3C(=CCc4cc(O)ccc43)[C@@H]1CCC2=O`, with “inactive”; and `N#Cc1ccccc1O`, with “inactive”. The result for `CN(N=O)C(=O)N[C@@H]1[C@@H](O)[C@H](O)[C@@H](CO)O[C@@H]1O` reads “inactive”; that for `O=C1c2c(O)ccc(Nc3ccc(CCO)cc3)c2C(=O)c2c([N+](=O)[O-])ccc(O)c21`, “inactive”. For `CC(=O)CCC(C)C`, the call was inactive. The result for `O=c1[nH]cccc1O` reads “inactive”.

In the case of `CCOCN(C(=O)CS(=O)(=O)O)c1c(C)cccc1CC`, the compound was classed as inactive.

With `c1ccc(C[P+](c2ccccc2)(c2ccccc2)c2ccccc2)cc1`, the compound was called inactive. Take `Nc1c(Br)cc([N+](=O)[O-])cc1Br`: the outcome was inactive. Then `OCC1CCCO1` (centres undefined), with “inactive”; and `O=C1c2ccccc2C(=O)c2c(Cl)cccc21`, with “inactive”. The result for `OCCCCC(F)(F)C(F)(F)C(F)(F)C(F)(F)F` reads “inactive”; that for `C[Si](C)O[Si](C)C`, “inactive”.

For the origin of these results see PubChem BioAssay (EPA / NIEHS).
